Compound activity: PubChem BioAssay, National Center for Advancing Translational Sciences (NCATS)
Shown are actives, neighbours in structure and some others; about 7% of the full set was active somewhere.
Integrin act MD: integrin-mediated muscular dystrophy alleviation activation | alpha7betagal myoblasts, beta-gal FDG fluorescence, 48 h | Potency, µM (doses to about 38.3 µM), most hits filed as activators | 350,000 compounds, 0.064% hits | AID 624291; note: nearly all actives have a fitted effect of over 60% in size
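Alpha7betagal+/- myoblasts (passage 13) were plated 16-24 hr, then exposed to compounds (1:260 dilution of DMSO stock) for 48 hours at 37C. After MPER lysis, β-galactosidase reporter activity was read as FDG fluorescence (ex 480/em 540) after 30 minutes.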
S2 tox: cell viability loss in ATXN counter-screen; S2 cells (HEK-293 line with an ATXN2-luciferase reporter) viability, CellTiter-Fluor protease fluorescence, 24 h; Potency, µM (top dose mostly 56.7 µM), hits mostly cytotoxic; 400,000 compounds, 0.49% hits; note: nearly all actives have a fitted effect of over 40% in size
DRD3 agonist: activates the human D3 dopamine receptor; D3R DiscoveRx beta-arrestin cells, luminescence, 90 min; 410,000 compounds, 0.58% hits; AID 652048; P35462; max activation, %; in the data active = max activation above about 30%
Target sequence (P35462 whole entry, looked up): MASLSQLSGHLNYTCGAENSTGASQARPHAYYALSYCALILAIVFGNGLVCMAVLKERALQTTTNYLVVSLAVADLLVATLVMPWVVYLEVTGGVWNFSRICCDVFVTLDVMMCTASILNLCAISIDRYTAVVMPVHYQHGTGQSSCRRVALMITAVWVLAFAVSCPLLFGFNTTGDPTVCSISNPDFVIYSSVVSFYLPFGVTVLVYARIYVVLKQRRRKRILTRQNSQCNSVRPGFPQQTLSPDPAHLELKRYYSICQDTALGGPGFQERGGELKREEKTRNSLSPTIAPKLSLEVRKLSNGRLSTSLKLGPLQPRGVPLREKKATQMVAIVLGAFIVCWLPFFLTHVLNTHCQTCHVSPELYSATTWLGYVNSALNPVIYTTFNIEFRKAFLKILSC
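Agonist mode: compounds and dopamine controls were applied to plated cells for 90 min at 37 degrees C after an overnight attachment at 1500 cells/well. Luminescent read-out followed 30 - 60 minutes at room temperature with DiscoveRx detection reagent.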
ATXN2 expr inh: ATXN2 expression inhibition | HEK-293 ATXN2-luciferase reporter, luminescence, 24 h | Potency, µM (highest dose often 57 µM), most hits filed as inhibitors | 360,000 compounds, 0.72% hits | AID 1745845; note: nearly all actives have a fitted effect of over 55% in size
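ATXN2-luciferase reporter cells (luciferase flanked by upstream and downstream ATXN2 gene portions) were treated 24 h at 37 °C with compounds at up to 57 uM. SteadyGlo luminescence gave expression; GF-AFC fluorescence gave viability.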
DRD3 antagonist: D3 dopamine receptor (human) antagonism | P35462 | D3R cells, DiscoveRx beta-arrestin luminescence, antagonist mode; stronger effect = lower value | max response, negative = inhibition, % | 360,000 compounds, 2.5% hits; in the data active = max response below about -50%; inconclusive = no clear call, values can overlap the other calls
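Cells expressing the human receptor were seeded at 1500 cells/well, incubated overnight at 37 degrees C in 5% CO2, then exposed to library compounds with dopamine controls for 90 minutes at 37 degrees C before luminescent detection.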
IL1B secr inh: inflammasome signaling inhibition, IL-1 beta readout; activity change, % at 57.5 µM; THP-1 LPS/ATP IL-1B secretion, AlphaLISA, 16 h; stronger effect = lower value; AID 743279; 360,000 compounds, 4.7% hits; in the data active = activity change below about -50%; inconclusive = mostly about -30% to -49%
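Secreted IL-1B measured by AlphaLISA bead assay after 16 h compound exposure of THP-1 cells; compounds (final up to 57.5 uM) added 1 h before LPS (250 ng/mL) and ATP (1.25 mM) stimulation; lower signal means less secretion.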
A number is an active result; 0 = inactive; ? = inconclusive; - = no result given; ! = not active in a repeat; [ ] = remark or other dose. Unless noted, calls come from the whole dose curve; as a rule, active = well fitted curve in the direction sought with a large enough effect; inconclusive = small, poorly fitted or top-dose-only effect, or another doubt; inactive = no such curve, though single readings can be large; an effect the other way counts as inactive or inconclusive.

SMILES	Integrin act MD	S2 tox	DRD3 agonist	ATXN2 expr inh	DRD3 antagonist	IL1B secr inh
NC(=S)N/N=C/c1c[nH]c2ccc(OCc3ccccc3)cc12	0	-	0	-	0	0
COc1ccc(CN(C)C(=O)c2cccc(S(=O)(=O)N3CCCc4ccccc43)c2)c(OC)c1OC	0	?	0	?	0	0
Oc1cc2c(cc1O)C(c1ccccc1)CNCC2 (centres undefined)	-	0	0	0	0	0
O=C1c2ccccc2CSc2c(O)cccc21	0	0	0	0	0	-64
CC(C)c1cccc(C(C)C)c1OC(=O)[C@H]1OC(C(C)(C)C)=C[C@@H]1c1ccccc1	0	0	0	0	0	0
O=C(COc1ccc(-c2ccccc2)cc1)N/N=C/c1cc(O)ccc1Br	0	?	0	0	0	-95
Cc1cccc(N2CCN(C(=O)c3ccccc3NC(=O)C3CC=CCC3C(=O)O)CC2)c1 (centres undefined)	0	0	0	0	0	0
COc1ccc(-c2coc3c(C(=O)N4CCN(C)CC4)cccc23)c(C)c1	-	0	0	0	-87	0
Cc1cc(C)c(CN2CCC3(CCC(CNC(=O)c4ccn(C)n4)O3)CC2)cc1C (centres undefined)	-	0	-	-	-	-
COc1ccc(-c2nc3c(c(SCC(=O)N4CCCCC4)n2)Cc2c(CO)cnc(C)c2O3)cc1	-	-	0	-	-	-
CCCCN(CC)CCNC(=O)c1ccc2c(Cl)c3c(nc2c1)CCC3	0	0	0	0	0	?
CN(C)C(CNC(=S)Nc1cccc(Cl)c1)c1ccccc1 (centres undefined)	0	0	0	0	-70	?
CCOC(=O)c1sc(NS(=O)(=O)c2ccccc2)nc1C	0	0	0	0	-60	0
CCN(CC)c1nc2ccccc2nc1C(=O)Nc1cc(OC)c(OC)c(OC)c1	-	?	0	0	-	-
N=c1ccn(Cc2ccc(Cl)c(Cl)c2)cc1	0	0	0	?	0	-68
CN(C1=C(N2CCOCC2)C(=O)c2ccccc2C1=O)c1ccccc1	0	?	0	0	0	-86
CCCCNC(=S)N(C)N=C1CCC(c2ccccc2)CC1 (centres undefined)	0	0	0	-	0	0
COc1ccc(Cl)cc1N1C(=O)CN(Cc2cc(OC)c(OC)c(OC)c2)C1=S	0	0	0	-	0	0
COCCCN1C(=O)C(CC(=O)NCCCN(C)C)CC(C(=O)N2CCCCCC2)=C1C (centres undefined)	-	0	0	0	0	0
CC1(C)C(=O)Nc2ccccc2N1C(=O)COC(=O)Cc1c(F)cccc1Cl	0	0	0	0	0	0
O=C1/C(=C/c2ccc(O)c(O)c2)SC(=S)N1Nc1ccccc1	0	?	0	0	0	-62
Cc1ccc(NC(=O)CSC2=C(C#N)C(c3ccco3)C3=C(CCCC3=O)N2)cc1 (centres undefined)	0	0	0	0	0	-52
O=C1N(c2ccccc2C(F)(F)F)OC1(Cc1ccccc1)c1ccccc1 (centres undefined)	0	0	0	?	0	-79.6
CC[N+](CC)(CC)CCOc1ccc(/C=C/c2ccccc2)cc1	-	?	0	18µM!	0	0
O=C(N/N=C/c1cc(Cl)ccc1O)c1ccccc1Br	0	0	0	3.2µM	0	0
SMILES	Integrin act MD	S2 tox	DRD3 agonist	ATXN2 expr inh	DRD3 antagonist	IL1B secr inh
COc1ccc(-n2nnnc2C(c2ccnc3ccccc23)N2CCN(C/C=C/c3ccccc3)CC2)cc1 (centres undefined)	-	?	0	?	-54	?
O=C(Cc1ccccc1)NCc1ccc2c(c1)OCO2	0	0	0	0	0	0
C=CCn1c2ccccc2c(=O)c2cc(C#CC3(O)CCCCC3)ccc21	0	0	0	0	0	-57
CC(OC(=O)c1ccc2c(c1)NC(=O)CS2)C(=O)c1ccc(F)cc1 (centres undefined)	?	0	0	0	0	-56
CC(Sc1nnc(Cc2cccs2)n1C1CCCCC1)C(=O)N1CCc2ccccc21 (centres undefined)	0	?	0	0	?	-66.8
CCOC(=O)[C@@H](CCc1ccccc1)N[C@H](C)C(=O)N1[C@H](C(=O)O)C[C@@H]2CCC[C@@H]21	-	0	0	0	-54	0
COC(=O)[C@@]12C[C@@H](CC(=O)NCc3cccc4ccccc34)C(=O)N(Cc3ccco3)C1=CCC(C)(C)C2	-	-	0	-	0	-71
O=Cc1ccnc(-c2ccc(OC(=O)c3ccco3)cc2)n1	?	?	0	?	0	-86
CN(Cc1cnc2nc(N)nc(N)c2n1)c1ccc(C(=O)NC(CCC(=O)O)C(=O)O)c2ccccc12 (centres undefined)	0	0	0	?	0	0
O=C(CC1Sc2ccccc2NC1=O)NNc1ccc(Cl)cc1Cl (centres undefined)	0	0	0	0	0	-57.9
Cc1ccnc(N2C(=O)c3ccccc3C2O)c1 (centres undefined)	0	0	0	0	0	0
O=c1c2cc3c(cc2nc2sc(Nc4ccc(F)cc4F)nn12)OCO3	-	0	0	0	-	-
O=C(Nc1nc(-c2ccc(F)cc2)cs1)C1CCCO1 (centres undefined)	0	0	0	0	0	-56
COCCn1c(N)c(Sc2ccccc2[N+](=O)[O-])c(=O)[nH]c1=O	?	0	0	0	0	0
CCOc1cc(/C=C2/C(=O)ON=C2C)ccc1O	0	0	0	0	0	0
COC(=O)C1C(=O)C2=C(CC1C)Nc1ccccc1NC2c1ccc(C)s1 (centres undefined)	0	0	0	0	0	0
O=S(=O)(c1ccccc1)c1nnn2c1nc(NC1CCN(Cc3ccccc3)CC1)c1cc(Cl)ccc12	0	0	0	0	?	?
Cc1nc(-c2cccs2)sc1C(=O)NN	0	0	0	0	0	0
Cc1cc(C(=O)Nc2ccc(Cl)cc2)c(C)n1-c1ccccc1	0	0	0	?	0	-91.2
COc1ccc(OC)c(C(=O)/C=C/c2cccnc2)c1	0	-	0	?	?	-98
CCCc1cc(=O)n2[nH]c(SCc3ccc(Cl)cc3)nc2n1	?	0	0	0	0	-72
O=C(Cc1ccccc1)NCC(=O)OCC(=O)c1ccc([N+](=O)[O-])cc1	0	0	0	0	0	-72.1
O=[N+]([O-])c1ccc(/C=N/N2CCN(Cc3ccccc3)CC2)cc1	0	0	0	0	0	?
CCN(CC)C(=O)CSc1nnc(-c2c[nH]c3ccccc23)o1	0	0	0	-	0	0
O=C(CNS(=O)(=O)c1ccc(Br)cc1Cl)OCC(=O)N1CCCC1=O	0	0	0	0	?	0
Cn1c(/C(C#N)=C/c2cccc(O)c2)nc2ccccc21	0	0	0	0	0	-62
C[C@H](O)[C@@]1(O)CC[C@H]2[C@@H]3CC[C@@H]4C[C@H](O)CC[C@]4(C)[C@H]3CC[C@@]21C	0	0	0	0	0	0
